Compound activity: PubChem, National Center for Advancing Translational Sciences (NCATS)
TRHR ag: activates the human TRH receptor; P34981; TRHR cells, calcium flux fluo-8, FDSS agonist mode; activation, % at 2 µM; 360,000 compounds, 0.18% hits; AID 493084; also: 0% is about no effect
Target sequence (P34981 whole entry, looked up): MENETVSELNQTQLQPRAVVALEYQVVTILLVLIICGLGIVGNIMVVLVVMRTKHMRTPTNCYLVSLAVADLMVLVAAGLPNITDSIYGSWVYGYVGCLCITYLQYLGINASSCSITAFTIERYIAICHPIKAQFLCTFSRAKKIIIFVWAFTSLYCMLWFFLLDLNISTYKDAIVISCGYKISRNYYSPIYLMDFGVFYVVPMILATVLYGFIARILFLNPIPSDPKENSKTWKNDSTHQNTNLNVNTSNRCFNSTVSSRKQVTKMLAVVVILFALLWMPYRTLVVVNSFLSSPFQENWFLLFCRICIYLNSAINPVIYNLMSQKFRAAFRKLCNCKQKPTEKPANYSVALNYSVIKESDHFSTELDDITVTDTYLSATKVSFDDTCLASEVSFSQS
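Fluo-8-loaded TRHR cells; 10 s baseline, compound added, kinetic Ca2+ fluorescence read 1/s, agonist mode.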
D1 potentiator: enhances dopamine response at the human D1 receptor | P21728 | HEK293 TREx D1 cells, calcium flux, dopamine EC20 potentiation | potentiation, % at 10 µM | 360,000 compounds, 0.036% hits; in the data active = potentiation above about 30%; also: 0% is about no effect
TRHR PAM: allosteric enhancers of human TRH receptor. enhancement, % at 2 µM. TRHR cells, fluo-8 calcium fluorescence, EC20 TRH enhancement. 360,000 compounds, 0.66% hits; in the data active = enhancement above about 30%; also: 0% is about no effect
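Enhancer read-out: after compound pinning and an initial kinetic agonist-mode read, an EC20 of TRH (10 nM final) was injected and fluo-8 calcium signal (Ex 480/Em 530) followed at 1 s/cycle for 100 cycles in TRHR-expressing cells.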
D1 agonist: agonists of human D1 dopamine receptor; HEK293 T-REx D1 cells, calcium flux, agonist mode; activation, % at 2 µM; 360,000 compounds, 1% hits; also: 0% is about no effect
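Agonism was scored from calcium flux recorded over 180 s (1 read/s) after pintool compound addition, following a 10-cycle baseline. Cells were inducible force-coupled HEK293 TREx D1, plated overnight at 30 C and loaded with no-wash calcium dye.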
D1 antagonist: blocks dopamine activation of the human D1 receptor; P21728; HEK293 TREx D1 cells, calcium flux, dopamine EC80; active compounds read low; activity change, negative = inhibition, % at 10 µM; 360,000 compounds, 3.2% hits; AID 504652; in the data active = activity change below about -30%; also: % is scaled to controls: 0 for no effect and ±100 for the full control effect
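Allosteric or orthosteric antagonism assessed as attenuation of the calcium response to EC80 dopamine, added 180 s after compound, in induced HEK293 Trex D1 cells loaded with no-wash calcium dye.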
The depositor's hits bear a star; . = no result given; ! = repeats disagree. Only some compounds are listed: those with a hit (about 4.7% of all), similar ones and a draw of the others. Rule as the data show it, unless noted: active = activation above about 30%; inactive = the rest.

SMILES	TRHR ag	D1 potentiator	TRHR PAM	D1 agonist	D1 antagonist
Cc1ccc(CN2C(=O)C3(SCC(=O)N3c3ccc(C)c(C)c3)c3ccccc32)cc1 (stereo not drawn)	0	2	-6	4	1
COc1ccc(-c2nc3scc(CCNS(=O)(=O)c4ccc(Oc5ccccc5)cc4)n3n2)cc1OC	-1	-1	3	10	.
CCOc1ccc(CN2CCN(Cc3[nH]c4ccccc4c3C)CC2CCO)cc1 (stereo not drawn)	2	-1	19	48*	-1
CC1(C)Cc2cccc(C(=O)Nc3ccncc3)c2O1	0	-3	4	4	6
Cc1ccccc1NC(=O)c1nc(S(C)(=O)=O)ncc1N(Cc1ccco1)Cc1sccc1C	1	-2	-10	5	-14
CCOC(=O)C1=C(COC(=O)c2cc(OC)c(OC)cc2[N+](=O)[O-])NC(=O)NC1C (stereo not drawn)	0	-2	4	2	-11
O=C(NCc1cccc(Cl)c1)c1cccc(C(F)(F)F)c1	0	-9	14	2	-33*
CCCCN1C2CCCC1CC(NC(=O)c1cccc(Cl)c1)C2 (stereo not drawn)	1	-3	4	1	-35*
COc1ccc(C2CC(O)(c3ccccc3)Oc3cc(OC)c(OC)c(OC)c32)cc1 (stereo not drawn)	0	-3	-7	3	-36*
CC1(c2ccc(OC(F)F)cc2)NC(=O)N(CC(=O)Nc2cccc(F)c2)C1=O (stereo not drawn)	12	-6	1	60*	-61*
Cc1cc2[nH]c(=O)c3ccccc3n2n1	1	-7	-5	2	-72*
CSc1nsc(NC(=O)OCc2ccc(Cl)cc2)n1	1	-6	0	26	-36*
COc1ccccc1CNS(=O)(=O)c1ccc2c(c1)NC(=O)C(C)C(=O)N2 (stereo not drawn)	3	-2	-8	24	-5
COc1cc(NC(=O)Cc2cccs2)cc(OC)c1	0	15	1	2	-33*
COc1ccc(C2C(C(=O)c3cccs3)=C(O)C(=O)N2c2nnc(C)s2)cc1OC (stereo not drawn)	193*	-5	8	77*	3
COc1ccc(Cl)cc1NC(=O)CSc1nc2c(oc3ccccc32)c(=O)n1Cc1ccco1	0	0	2	1	-15
Nc1ccc(Sc2cnn(-c3ccccc3)c(=O)c2Cl)cc1	-2	-2	36*	4	-13
CCOc1ccccc1N1CC(c2nc3ccccc3n2CCOc2ccccc2OC)CC1=O (stereo not drawn)	3	1	-9	29	2
COc1ccc(C2=CC(c3ccc(F)cc3)n3nnnc3N2)cc1 (stereo not drawn)	0	-6	-2	0	-8
Cc1cc(Br)cc(C)c1OCC(=O)NNC(=O)c1cccs1	0	0	-4	3	-37*
O=C(CSc1ccc(C(F)(F)F)cc1[N+](=O)[O-])Nc1ccccc1	-1	-8	0	37*	-13
COc1ccccc1OCCNC(=O)c1ccc(C)c(S(=O)(=O)N2CCOCC2)c1	0	-7	13	30*	-6
CCN(CC)c1ccc2cc(-c3nc(-c4ccc(Cl)cc4Cl)cs3)c(=O)oc2c1	22	-2	0	119*	22
CC(C)c1ccc(-c2noc(SCC(=O)N3CCCCC3)n2)cc1	0	-2	1	11	-2
N=C(N)Cc1ccccc1Sc1ccccc1	2	-8	-7	5	-49*
SMILES	TRHR ag	D1 potentiator	TRHR PAM	D1 agonist	D1 antagonist
COc1cc(OC)c2c(C)cc(=O)oc2c1C(CCN1CCOCC1)c1ccc2c(c1)OCO2 (stereo not drawn)	0	-9	-1	11	-68*
COc1ccc(-c2noc(CSc3nnc(-c4ccccc4)n3C)n2)cc1	0	1	2	6	-3
O=C(NC1CC2CCCC(C1)N2Cc1ccccc1)C1CCCCC1 (stereo not drawn)	1	-4	-12	0	2
NC(=O)CN1C(=O)NC(c2ccccc2)(c2ccccc2)C1=O	1	-4	1	2	-6
Cc1cc(C(=O)NCc2cccc(Cl)c2)c2ccccc2n1	-1	-11	4	2	-33*
COC(=O)c1ccc(NC(=O)CC2C(=O)N(c3ccccc3)C(=O)N2Cc2cccs2)cc1 (stereo not drawn)	0	-5	2	0	-13
CCn1cnc2c(Nc3ccc(Cc4cccnc4)cc3)nc(C#N)nc21	-1	4	-8	3	-2
Cc1ccsc1CCN1C(=O)N(c2ccccc2)C(=O)C1CC(=O)Nc1ccc(F)cc1 (stereo not drawn)	2	-4	-12	19	0
Cc1ccc2nc(NC(=O)C3CC(=O)N(Cc4ccco4)C3)sc2c1 (stereo not drawn)	1	-3	36*	13	2
O=C(CCc1ccccc1)N1CCN(c2ccccc2F)CC1	0	2	-2	0	-9
COc1ccc(C2C=C(c3cccc(OC)c3)Nc3c(C(=O)Nc4ccccc4)cnn32)cc1 (stereo not drawn)	0	-2	-5	2	-10
CCSC1=N/C(=C\c2cccnc2)C(=O)N1c1ccccc1	0	-18	8	1	-68*
CCCC(=O)N1c2nc(-c3ccco3)nn2C2(CCCCC2)[C@@H]2CCCC[C@@H]21	0	2	-5	3	29
CCn1c(=N)c(C(=O)NC2CCCC2)cc2c(=O)n3cc(C)ccc3nc21	0	0	3	2	6
CCOc1ccc(-c2cc(NC(=O)c3c(F)cccc3F)c(C(=O)O)s2)cc1	0	-8	-1	0	-49*
COc1cccc(NC(=O)CCNS(=O)(=O)c2ccc(Br)s2)c1	-1	6	7	3	-37*!
CC(=O)N1CCCc2cc(S(=O)(=O)NCc3ccccc3Cl)ccc21	0	-4	-2	10	-6
COc1ccccc1CN1C2CCCC1CC(NC(=O)/C=C/c1ccccc1)C2 (stereo not drawn)	0	3	32*	0	-12
O=C(CC1N=C2c3ccccc3N=C(SCC(=O)Nc3cccc(C(F)(F)F)c3)N2C1=O)NCc1cccs1 (stereo not drawn)	0	3	-12	1	13
CN(C)c1cccc(C(=O)N(C)C2CCCN(Cc3ccccc3F)C2)c1 (stereo not drawn)	0	2	31*	1	-5
CCCNC(=O)c1ccc2nc(-c3ccccc3)c(-c3ccccc3)nc2c1	0	0	5	3	-14
Cc1ccc(CCNC(=O)Cn2ncc3c(=O)oc4ccccc4c32)cc1	-1	-2	-6	-2	10
Cc1cc(Nc2ccccc2)nc(-c2ccccc2O)n1	0	-3	6	4	-45*
Cc1ccc(C)c(NC(=S)NC2CC3CCC(C2)N3Cc2ccco2)c1 (stereo not drawn)	-1	-2	6	21	-5
